Bioassay records deposited in PubChem by National Center for Advancing Translational Sciences (NCATS).
POLK inh: DNA polymerase kappa (human) inhibition; purified Pol kappa, fluorescent DNA synthesis assay, 10 min; Potency, µM (highest dose often 107 µM), for inactives: at the highest dose activity, negative = inhibition, most hits filed as inhibitors; actives 0.53% (n = 400,000); further: on the % scale 0 is the no-effect control and ±100 the full control effect
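10 nM Pol kappa preincubated 15 min at room temperature with compounds, then reaction started with substrate at 50 nM final. Fluorescence read kinetically at 0 and 10 min; buffer-only wells served as negative control.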
Pol eta inh: inhibitors of human DNA polymerase eta | recombinant Pol eta, fluorescent DNA replication assay | actives 1.2% (n = 390,000) | Q9Y253 | AID 588591 | Potency, µM (titrated, usually from 114 µM), for inactives: at the highest dose activity change, negative = inhibition, usual class: inhibitors; further: on the % scale 0 is the no-effect control and ±100 the full control effect
Target sequence (Q9Y253 whole entry, looked up): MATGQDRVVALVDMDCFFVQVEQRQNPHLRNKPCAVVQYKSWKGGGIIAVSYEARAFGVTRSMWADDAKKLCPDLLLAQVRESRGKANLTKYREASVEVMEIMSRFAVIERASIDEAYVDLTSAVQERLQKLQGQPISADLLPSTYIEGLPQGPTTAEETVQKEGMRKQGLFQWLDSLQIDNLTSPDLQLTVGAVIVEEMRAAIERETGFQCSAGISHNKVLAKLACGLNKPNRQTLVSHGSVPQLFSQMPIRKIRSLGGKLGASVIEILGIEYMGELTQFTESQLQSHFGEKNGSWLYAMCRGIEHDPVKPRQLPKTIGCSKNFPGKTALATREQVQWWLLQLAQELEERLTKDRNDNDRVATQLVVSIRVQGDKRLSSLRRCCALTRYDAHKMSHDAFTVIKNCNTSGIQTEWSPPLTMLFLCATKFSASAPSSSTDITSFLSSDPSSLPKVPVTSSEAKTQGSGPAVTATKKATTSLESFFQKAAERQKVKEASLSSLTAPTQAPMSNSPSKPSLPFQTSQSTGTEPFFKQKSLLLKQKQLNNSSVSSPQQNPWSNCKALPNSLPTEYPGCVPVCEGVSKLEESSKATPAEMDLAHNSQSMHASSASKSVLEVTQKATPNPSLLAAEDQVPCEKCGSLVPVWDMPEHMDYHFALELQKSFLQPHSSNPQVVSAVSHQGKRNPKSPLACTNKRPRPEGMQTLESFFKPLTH
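Fluorescent replication assay: 50 nM final substrate added after a 15 min room-temperature compound preincubation with 10 nM enzyme. Signal taken at 0 min and again at 10 min.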
FEN1 inh: inhibitors of human flap endonuclease 1. Recombinant FEN1 flap cleavage, fluorescence, 15 min. Potency, µM (top dose mostly 114 µM), inactives show at the top dose activity change, negative = inhibition, most hits filed as inhibitors. actives 0.35% (n = 390,000). AID 588795; further: on the % scale 0 is the no-effect control and ±100 the full control effect; nearly all actives have a fitted effect of over 65% in size
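Nuclease activity of 10 nM FEN1 was measured after 15 min of room-temperature exposure to titrated compounds, by adding 50 nM flap substrate and reading plates at 0 and 15 min.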
Pol iota inh: inhibitors of human DNA polymerase iota. Pol iota fluorescent replication assay, 10 min. Q9UNA4. actives 1% (n = 390,000). Potency, µM (highest dose often 115 µM), inactives show at the top dose activity, negative = inhibition, actives largely listed as inhibitors
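Pol iota at 10 nM preincubated 15 min with compounds at room temperature; reaction started with fluorescent substrate, 50 nM final. Fluorescence read kinetically at 0 and 10 min; buffer-only wells as negative control.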
WRN inhibitor: WRN helicase (human) inhibition | Q14191 | WRN helicase unwinding, fluorescent forked duplex, kinetic | Potency, µM (top dose mostly 114 µM), for the others: top-dose activity change, negative = inhibition, hits mostly inhibitors | actives 0.46% (n = 360,000) | AID 651768; further: on the % scale 0 is the no-effect control and ±100 the full control effect; nearly all actives have a fitted effect of over 55% in size
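Primary qHTS, 1536-well format. 20 nM WRN + compound, 15 min RT; start with 100 nM forked fluorophore/quencher duplex, 2 mM ATP (final); kinetic read ex 525/em 598 nm.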
POLB inh: blocks human DNA polymerase beta activity; P06746; AID 485314; Pol beta primer extension/strand displacement, fluorescence kinetic; actives 1.3% (n = 340,000); Potency, µM (doses to about 114 µM), without a hit: at the top dose activity change, negative = inhibition, usual class: inhibitors; further: on the % scale 0 is the no-effect control and ±100 the full control effect
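Reaction started by 50 nM substrate onto compound-treated Pol beta (10 nM, 15 min preincubation, room temperature); plates read at 0 min and 10 min. Normalized concentration-effect data fitted by four-parameter Hill equation.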
Active calls of the source: *; ? = inconclusive; . = no result shown; [ ] = another dose, or the depositor's remark. In the library only some 2.4% were active in any assay of this set; here they are far more common. The call rests on the fitted dose curve; in most records, active means well fitted curve in the direction sought with a large enough effect; inconclusive means small, poorly fitted or top-dose-only effect, or another doubt; inactive means no such curve, though single readings can be large; an effect the other way counts as inactive or inconclusive. Potency means the concentration at half of the fitted maximal effect.

SMILES	POLK inh	Pol eta inh	FEN1 inh	Pol iota inh	WRN inhibitor	POLB inh
COc1ccc(C(=O)Nc2ccc3c(c2)N(C2CCCC2)C(=O)c2ccccc2S3)cc1OC	-12%[60.1 µM]	-3%	14%	-3%	.	-11%
Cc1no[n+]([O-])c1COc1cccc(/C=N/Nc2nncn2N)c1	-11%	-17%	-6%	20µM*	5%[11.6 µM]	?
COC(=O)CCC(=O)OC1(C)C(=O)C2=CN(CC(C)C)C(c3ccc(OC)cc3)=CC2=C(Br)C1=O (configuration not stated)	.	.	.	.	.	5%
Cc1ccc2cc3c(N)c4c(C)ccc(C)c4nc3nc2c1	-33%	?	-9%	?	-23%	25µM*
CCC1(OC(=O)CN(C)C)C(=O)OCc2c1cc1n(c2=O)Cc2cc3c(N)cccc3nc2-1 (configuration not stated)	?	7.9µM*	?	8.9µM*	?	.
Cc1cccc(-c2cc3c(nn2)-c2ccccc2C3=O)c1	-12%	-12%	-19%	35%	-35%	7%
COc1ccc(N(CC(=O)N2CCc3ccccc3C2)S(=O)(=O)c2ccc(C)cc2)cc1Cl	-20%	-10%	-9%	-11%	.	-11%
Cc1cccc(-n2c(C)nnc2SCC(=O)NC(C)c2ccco2)c1 (configuration not stated)	-11%	.	16%	?	.	.
O=C(Cc1ccccc1)NNC(=O)c1ccc(NC(=O)c2ccccc2)cc1	-13%	-15%	-2%	?	-11%	20µM*
O=C(Nc1ccc(Cl)c(-c2nc3ccccc3o2)c1)c1cccc2c(Cl)cccc12	4%	1%	-13%	3%	.	11%
O=C(O)/C=C/C(=O)Nc1ccc(Oc2ccc(NC(=O)/C=C/C(=O)O)cc2)cc1	.	.	.	.	.	40µM*
O=C(NCc1ccccc1)c1cccc(COc2ccc3c(c2)CCC3)c1	-10%	-13%	-4%	12%	0%	-26%
CC1CCN(S(=O)(=O)c2ccc(NC(=O)C3CSC4(C)CCC(=O)N34)cc2)CC1 (configuration not stated)	-28%	20µM*	1%	?	1%[11.6 µM]	.
Cc1ccnc2c1ccc1c(C)ccnc12	14%	-6%	25µM*	25%	5%	.
Cc1ccc(C)c(SCC(=O)Nc2ccc(S(=O)(=O)Nc3ncccn3)cc2)c1	0%	50µM*	-2%	?	-9%[11.6 µM]	?
CCCC(=O)Nc1ccc(C(=O)N/N=C/c2ccc([N+](=O)[O-])o2)cc1	-10%	?	-29%	?	3%[11.6 µM]	45µM*
CCCN1CCC(=O)N(C(CSc2ccc(C)cc2)CC(C)C)CC1 (configuration not stated)	-5%	.	-17%	-18%	.	.
C=CCn1c(SCC(=O)NCCCC)nc2scc(-c3ccco3)c2c1=O	40µM*	10µM*	-12%	20µM*	?	22µM*
COc1ccccc1CNC(=O)COC(=O)c1cc(C)nc2ccccc12	-7%	-11%	1%	17%	-25%	.
O=C(Cc1ccccc1)Nc1ccc(NC(=O)c2ccccc2)nc1	-5%	6%	4%	76%	-2%	63µM*
CN(C(=S)NC(=O)c1ccc(Cl)cc1)C1CCCCC1	-43%	?	5%	?	-28%	11µM*
O=C(CCC(=O)N/N=C/c1ccco1)N/N=C/c1ccco1	-4%	-14%	2%	121%	-13%	-11%
C/C1=C\[C@@H](O)C(C(C)C)C(OC(=O)c2ccc(O)cc2)C/C(C)=C/CC1 (some centres not stated)	-4%[60.1 µM]	.	.	.	.	.
COc1cc(/C=N/NC(=O)c2ccc(COc3ccccc3Cl)o2)cc(Br)c1O	-29%	?	-22%	?	-32%	28µM*
C=CSc1sc(Cl)c(N(CC)CC)c1[N+](=O)[O-]	-7%	?	-6%	?	-23%	20µM*
SMILES	POLK inh	Pol eta inh	FEN1 inh	Pol iota inh	WRN inhibitor	POLB inh
O=C(Cc1ccc(OCC2CCCCC2)cc1)NO	-1%	.	-33%	-8%	.	.
CCC(C)N1C(=O)/C(=C/c2c(NCCCOC(C)C)nc3c(C)cccn3c2=O)SC1=S (configuration not stated)	-7%	22µM*	?	13%	-22%	28µM*
Cc1ccc(C)c(NC(=O)CN2C(=O)CCc3cc(S(=O)(=O)N4CCCCC4)ccc32)c1	-2%[60.1 µM]	-17%	-12%	11%	.	-2%
COc1ccc2nc(C)cc(SCC(=O)NNC(=O)COc3cccc4ccccc34)c2c1	-22%	?	-15%	?	-13%	13µM*
Cc1ccc(C(=O)Nc2ccccc2C(=O)NCc2ccco2)cc1S(=O)(=O)N1CCCCC1	-11%	-12%	-14%	-1%	-8%	-29%
Cc1ccc(CN2[C@H](C)[C@H](c3ccccc3)OCCS2(=O)=O)cc1	-15%	.	?	-16%	.	.
O=C(NCCc1nc2ccccc2n1CCOc1cccc2ccccc12)C1CCCCC1	2%	.	9%	1%	.	.
COCCn1c(=O)c(C)nc2cnc(N3CCN(C)CC3)nc21	1%[60.1 µM]	.	.	.	.	.
Cc1cc(C)cc(NC(=O)Cn2c(-c3cncs3)nc3ccccc32)c1	-14%	.	-11%	89µM*	.	?
O=C1N=c2ccccc2=C1c1sc(=O)[nH]c1O	-25%	-4%	-2%	-13%	-8%	6%
COc1ccc(OC)c2c(C)c(C)[nH]c12	-10%	-17%	-17%	-16%	2%	28µM*
CCOC(=O)c1noc2nc(C)n(CC(=O)Nc3ccc(OC)c(Cl)c3)c(=O)c12	4%[60.1 µM]	-9%	0%	10%	.	20µM*
COc1ccc2[nH]c(C(=O)N/N=C/c3ccccc3OC)cc2c1	-13%	?	-26%	-13%	-20%	-7%
CCc1ccccc1N1CC(C(=O)Nc2cc(S(=O)(=O)N3CCCC3)ccc2Cl)CC1=O (configuration not stated)	?	16µM*	-9%	50µM*	-34%	.
Cc1cc(C)c2c(CC(=O)Nc3ccccc3C(F)(F)F)coc2c1	0%	-7%	-5%	-10%	.	1%
COc1ccc(CNC(=O)c2ccc(Cn3c(=O)c4cccn4c4cccnc43)cc2)cc1OC	0%	-10%	-1%	56%	.	-2%
COc1ccccc1NC(=O)CCc1nc2sc3c(c2c(=O)[nH]1)CCCC3	?	50µM*	2%	25µM*	-32%	.
O=C(Nc1ccc2oc(-c3ccncc3)nc2c1)c1ccc([N+](=O)[O-])o1	-10%	?	7%	?	-11%	?
COc1ccc(C(=O)COC(=O)/C=C/c2ccccc2)c(OC)c1	45µM*	40µM*	-10%	35µM*	-3%[11.6 µM]	.
CCCCC1=CC2=C(c3ccco3)C(=O)C(C)(OC(=O)c3ccc(OC)cc3)C(=O)C2=CN1CCc1ccccn1 (configuration not stated)	-15%	-24%	6%	11µM*	-21%	50µM*
